Measured values as given in the supplement of paper PMC12669032.

Assays:
Assay in all cases: growth AUC relative to DMSO control (median of replicates) (fraction); higher = more growth (less inhibition), active = hit call of the paper
Conditions in all cases: 20 µM; 24 h;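 active = AUC reduced over 20% with Padj below 0.05 in at least 2 of 3 replicates; inactive = otherwise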
Coprococcus comes = tested on: Coprococcus comes
Procedure, shortened: (§1)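 Each value is the median of three biological replicates, grown on separate days, of a gut bacterial monoculture incubated anaerobically at 37 °C in mGAM with 20 µM compound (1% DMSO). Cultures started at OD600 0.05 and were read at OD600 hourly for 24 h, with the minimum OD set to 0. Area under the growth curve was normalised to the plate median of solvent-only wells, or to row and column medians on the industrial chemical plate.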

Escherichia coli ED1a = tested on: Escherichia coli ED1a
Procedure, shortened: as §1

Escherichia coli IAI1 = tested on: Escherichia coli IAI1
Procedure, shortened: as §1

Eubacterium rectale = tested on: Eubacterium rectale
Procedure, shortened: as §1

[1] = tested on: Fusobacterium nucleatum subsp. animalis
Procedure, shortened: as §1

Lactobacillus gasseri = tested on: Lactobacillus gasseri
Procedure, shortened: as §1

Lactobacillus paracasei = tested on: Lactobacillus paracasei
Procedure, shortened: as §1

Odoribacter splanchnicus = tested on: Odoribacter splanchnicus
Procedure, shortened: as §1

[2] = tested on: Parabacteroides distasonis
Procedure, shortened: as §1

Parabacteroides merdae = tested on: Parabacteroides merdae
Procedure, shortened: as §1

Roseburia intestinalis = tested on: Roseburia intestinalis
Procedure, shortened: as §1

Streptococcus salivarius = tested on: Streptococcus salivarius
Procedure, shortened: as §1

Measured: growth AUC

CC(C)(C)C(=O)C(Oc1ccc(Cl)cc1)n1ccnc1 (stereo not given)
inactive: Escherichia coli ED1a 1.03 | Escherichia coli IAI1 0.994 | [1] 1.02 | Lactobacillus gasseri 0.918 | Lactobacillus paracasei 0.971 | Odoribacter splanchnicus 0.994 | [2] 0.938 | Parabacteroides merdae 0.96 | Roseburia intestinalis 0.9 | Streptococcus salivarius 0.963
active: Coprococcus comes 0.629 | Eubacterium rectale 0.414

C=C1C[C@]23C[C@@]1(O)CC[C@H]2[C@@]12C=C[C@H](O)[C@@](C)(C(=O)O1)[C@H]2[C@@H]3C(=O)O
inactive: Coprococcus comes 0.975 | Escherichia coli ED1a 0.982 | Escherichia coli IAI1 1.01 | Eubacterium rectale 1.14 | [1] 0.967 | Lactobacillus gasseri 0.921 | Lactobacillus paracasei 0.94 | Odoribacter splanchnicus 0.779 | [2] 0.778 | Parabacteroides merdae 0.995 | Roseburia intestinalis 0.881 | Streptococcus salivarius 0.904

CNC(=O)/C(=N/OC)c1ccccc1COc1cc(C(=O)O)ccc1C
inactive: Coprococcus comes 0.984 | Escherichia coli ED1a 1.05 | Escherichia coli IAI1 0.978 | Eubacterium rectale 0.963 | [1] 0.949 | Lactobacillus gasseri 1.1 | Lactobacillus paracasei 0.98 | Odoribacter splanchnicus 0.987 | [2] 1.01 | Parabacteroides merdae 0.973 | Roseburia intestinalis 0.996 | Streptococcus salivarius 0.995

CCc1cccc(C)c1NC(C)C(=O)O (racemic)
inactive: Coprococcus comes 1.04 | Escherichia coli ED1a 0.986 | Escherichia coli IAI1 0.977 | Eubacterium rectale 1.19 | [1] 1.04 | Lactobacillus gasseri 0.97 | Lactobacillus paracasei 0.968 | Odoribacter splanchnicus 0.999 | [2] 0.978 | Parabacteroides merdae 1 | Roseburia intestinalis 1.04 | Streptococcus salivarius 1.02

CCCCCCCCSCCO
inactive: Coprococcus comes 0.974 | Escherichia coli ED1a 0.955 | Escherichia coli IAI1 0.936 | Eubacterium rectale 1.04 | [1] 0.902 | Lactobacillus gasseri 0.94 | Lactobacillus paracasei 0.93 | Odoribacter splanchnicus 1.03 | [2] 0.915 | Parabacteroides merdae 0.966 | Roseburia intestinalis 0.944 | Streptococcus salivarius 0.959

CC(C)OC(=O)[C@@H](C)N(C(=O)c1ccccc1)c1ccc(F)c(Cl)c1
inactive: Coprococcus comes 1.05 | Escherichia coli ED1a 1.03 | Escherichia coli IAI1 1 | Eubacterium rectale 1.27 | [1] 1.1 | Lactobacillus gasseri 0.933 | Lactobacillus paracasei 1.09 | Odoribacter splanchnicus 0.977 | [2] 1 | Parabacteroides merdae 1.01 | Roseburia intestinalis 0.999 | Streptococcus salivarius 1

CC1CN(C2CCCCCCCCCCC2)CC(C)O1 (mixture of isomers)
inactive: Coprococcus comes 0.992 | Escherichia coli ED1a 0.994 | Escherichia coli IAI1 0.971 | Eubacterium rectale 1.23 | [1] 0.955 | Lactobacillus gasseri 0.926 | Lactobacillus paracasei 1.02 | Odoribacter splanchnicus 1.14 | [2] 1.02 | Parabacteroides merdae 0.97 | Roseburia intestinalis 0.992 | Streptococcus salivarius 1

O=[N+](Nc1ccccc1)c1ccccc1
inactive: Coprococcus comes 0.959 | Escherichia coli ED1a 0.993 | Escherichia coli IAI1 0.955 | Eubacterium rectale 0.921 | [1] 0.978 | Lactobacillus gasseri 0.973 | Lactobacillus paracasei 1.04 | Odoribacter splanchnicus 0.973 | [2] 0.976 | Parabacteroides merdae 0.986 | Roseburia intestinalis 0.944 | Streptococcus salivarius 1.06

CCOC(=O)Cc1[nH]nc2ccc(Cl)cc12
inactive: Coprococcus comes 0.976 | Escherichia coli ED1a 1.02 | Escherichia coli IAI1 1 | Eubacterium rectale 1.03 | [1] 1.08 | Lactobacillus gasseri 1.02 | Lactobacillus paracasei 0.917 | Odoribacter splanchnicus 1.08 | [2] 0.983 | Parabacteroides merdae 1.03 | Roseburia intestinalis 1.14 | Streptococcus salivarius 1

CC(C)(NC(=O)NCc1ccccc1Cl)c1ccccc1
inactive: Coprococcus comes 1.02 | Escherichia coli ED1a 1.04 | Escherichia coli IAI1 1.03 | Eubacterium rectale 1.03 | [1] 1.02 | Lactobacillus gasseri 0.978 | Lactobacillus paracasei 0.986 | Odoribacter splanchnicus 1.05 | [2] 1.02 | Parabacteroides merdae 0.994 | Roseburia intestinalis 1.09 | Streptococcus salivarius 1

O=C(Nc1ccc(F)cc1)c1cccc(Oc2cccc(C(F)(F)F)c2)n1
inactive: Coprococcus comes 0.993 | Escherichia coli ED1a 0.95 | Escherichia coli IAI1 0.95 | Eubacterium rectale 1.02 | [1] 0.927 | Lactobacillus gasseri 0.87 | Lactobacillus paracasei 0.927 | Odoribacter splanchnicus 1.07 | [2] 0.905 | Parabacteroides merdae 0.911 | Roseburia intestinalis 0.918 | Streptococcus salivarius 0.956

CSC(=O)c1cccc2nnsc12
inactive: Coprococcus comes 1.01 | Escherichia coli ED1a 0.994 | Escherichia coli IAI1 0.981 | Eubacterium rectale 1.03 | [1] 1.12 | Lactobacillus gasseri 0.934 | Lactobacillus paracasei 0.953 | Odoribacter splanchnicus 1.01 | [2] 0.921 | Parabacteroides merdae 1.01 | Roseburia intestinalis 0.953 | Streptococcus salivarius 0.968

NS(=O)(=O)[O-].[NH4+]
inactive: Coprococcus comes 1.06 | Escherichia coli ED1a 1.03 | Escherichia coli IAI1 1.02 | Eubacterium rectale 1.09 | [1] 1.09 | Lactobacillus gasseri 0.996 | Lactobacillus paracasei 0.997 | Odoribacter splanchnicus 0.988 | [2] 1.02 | Parabacteroides merdae 1.06 | Roseburia intestinalis 1.06 | Streptococcus salivarius 1.01

CNC(=O)Nc1nc2ccccc2s1
inactive: Coprococcus comes 1.01 | Escherichia coli ED1a 0.999 | Escherichia coli IAI1 0.984 | Eubacterium rectale 1.03 | [1] 1 | Lactobacillus gasseri 0.944 | Lactobacillus paracasei 0.953 | Odoribacter splanchnicus 1.05 | [2] 0.984 | Parabacteroides merdae 1.03 | Roseburia intestinalis 0.983 | Streptococcus salivarius 0.965

CN(C)C(=O)SCCCCOc1ccccc1
inactive: Coprococcus comes 0.968 | Escherichia coli ED1a 0.98 | Escherichia coli IAI1 0.962 | Eubacterium rectale 1.12 | [1] 0.958 | Lactobacillus gasseri 1.01 | Lactobacillus paracasei 0.975 | Odoribacter splanchnicus 0.981 | [2] 0.938 | Parabacteroides merdae 0.961 | Roseburia intestinalis 0.998 | Streptococcus salivarius 0.99

CCNC(=O)[C@@H](C)OC(=O)Nc1ccccc1
inactive: Coprococcus comes 1.04 | Escherichia coli ED1a 1.01 | Escherichia coli IAI1 1.01 | Eubacterium rectale 1.01 | [1] 1.05 | Lactobacillus gasseri 1.18 | Lactobacillus paracasei 0.941 | Odoribacter splanchnicus 0.955 | [2] 1.08 | Parabacteroides merdae 1.04 | Roseburia intestinalis 1.14 | Streptococcus salivarius 1.02

CN(C)C=O
inactive: Coprococcus comes 1.04 | Escherichia coli ED1a 1.03 | Escherichia coli IAI1 1.03 | Eubacterium rectale 0.998 | [1] 1.11 | Lactobacillus gasseri 1.01 | Lactobacillus paracasei 1.03 | Odoribacter splanchnicus 1.05 | [2] 0.998 | Parabacteroides merdae 1.02 | Roseburia intestinalis 1.1 | Streptococcus salivarius 0.999

CC(C)(C)Nc1nc(N)nc(Cl)n1
inactive: Coprococcus comes 0.999 | Escherichia coli ED1a 1.03 | Escherichia coli IAI1 0.998 | Eubacterium rectale 0.979 | [1] 1 | Lactobacillus gasseri 0.974 | Lactobacillus paracasei 0.987 | Odoribacter splanchnicus 0.995 | [2] 1.02 | Parabacteroides merdae 0.97 | Roseburia intestinalis 1.01 | Streptococcus salivarius 0.975

CCOCCc1ccc(OCCNc2ncnc(CC)c2Cl)c(C)c1C
inactive: Coprococcus comes 0.978 | Escherichia coli ED1a 0.999 | Escherichia coli IAI1 0.961 | Eubacterium rectale 0.846 | [1] 1.07 | Lactobacillus gasseri 0.883 | Lactobacillus paracasei 0.929 | Odoribacter splanchnicus 1.01 | [2] 0.903 | Parabacteroides merdae 0.92 | Roseburia intestinalis 0.923 | Streptococcus salivarius 1

CCN(CC)C(=O)SCc1ccccc1Cl
inactive: Coprococcus comes 1.01 | Escherichia coli ED1a 1.04 | Escherichia coli IAI1 1 | Eubacterium rectale 0.939 | [1] 0.964 | Lactobacillus gasseri 1.1 | Lactobacillus paracasei 0.994 | Odoribacter splanchnicus 1.12 | [2] 0.92 | Parabacteroides merdae 0.95 | Roseburia intestinalis 1.01 | Streptococcus salivarius 1.02

CCNc1nc(NC(C)CC)nc(OC)n1 (stereo not given)
inactive: Coprococcus comes 1.02 | Escherichia coli ED1a 0.992 | Escherichia coli IAI1 0.994 | Eubacterium rectale 0.961 | [1] 1.05 | Lactobacillus gasseri 1.11 | Lactobacillus paracasei 1.12 | Odoribacter splanchnicus 1 | [2] 0.996 | Parabacteroides merdae 1.02 | Roseburia intestinalis 1.07 | Streptococcus salivarius 1.02

CCOC(=O)CSc1nc(C(C)(C)C)nn1C(=O)N(C)C
inactive: Coprococcus comes 0.985 | Escherichia coli ED1a 0.961 | Escherichia coli IAI1 0.947 | Eubacterium rectale 1.05 | [1] 0.918 | Lactobacillus gasseri 0.91 | Lactobacillus paracasei 0.956 | Odoribacter splanchnicus 0.948 | [2] 0.896 | Parabacteroides merdae 0.947 | Roseburia intestinalis 0.913 | Streptococcus salivarius 0.957

CCc1cccc(C)c1NC(=O)C(=O)O
inactive: Coprococcus comes 0.985 | Escherichia coli ED1a 1.02 | Escherichia coli IAI1 1 | Eubacterium rectale 0.989 | [1] 0.981 | Lactobacillus gasseri 0.916 | Lactobacillus paracasei 0.969 | Odoribacter splanchnicus 0.998 | [2] 0.982 | Parabacteroides merdae 1.03 | Roseburia intestinalis 0.953 | Streptococcus salivarius 0.994

COc1cc(Cl)ccc1Oc1ccc(Cl)cc1Cl
inactive: Coprococcus comes 0.938 | Escherichia coli ED1a 0.996 | Escherichia coli IAI1 1 | Eubacterium rectale 0.99 | [1] 0.851 | Lactobacillus gasseri 1 | Lactobacillus paracasei 1.16 | Odoribacter splanchnicus 0.947 | [2] 0.988 | Parabacteroides merdae 0.929 | Roseburia intestinalis 0.991 | Streptococcus salivarius 1.05

COC(=O)C(Cl)Cc1ccc(Cl)cc1 (stereo not given)
inactive: Coprococcus comes 0.962 | Escherichia coli ED1a 0.994 | Escherichia coli IAI1 0.971 | Eubacterium rectale 0.994 | [1] 0.995 | Lactobacillus gasseri 0.891 | Lactobacillus paracasei 1.06 | Odoribacter splanchnicus 0.899 | [2] 1 | Parabacteroides merdae 0.901 | Roseburia intestinalis 0.965 | Streptococcus salivarius 0.93
